Values joined by “and” are separate entries in the source; they are usually repeats but may differ in a detail not shown here. Equal entries are not always repeated. Records with an inconclusive call do not appear. Entries that show only a call come without a potency. Where a structure was tested more than once in an assay, its records may differ in their call. Active and inactive are the calls of the source. Unless noted, calls come from the whole dose curve.

The text below walks through data of PubChem BioAssay (Tox21).

Sequence of KiSS-1 receptor (Homo sapiens) (Q969F8 whole entry, looked up): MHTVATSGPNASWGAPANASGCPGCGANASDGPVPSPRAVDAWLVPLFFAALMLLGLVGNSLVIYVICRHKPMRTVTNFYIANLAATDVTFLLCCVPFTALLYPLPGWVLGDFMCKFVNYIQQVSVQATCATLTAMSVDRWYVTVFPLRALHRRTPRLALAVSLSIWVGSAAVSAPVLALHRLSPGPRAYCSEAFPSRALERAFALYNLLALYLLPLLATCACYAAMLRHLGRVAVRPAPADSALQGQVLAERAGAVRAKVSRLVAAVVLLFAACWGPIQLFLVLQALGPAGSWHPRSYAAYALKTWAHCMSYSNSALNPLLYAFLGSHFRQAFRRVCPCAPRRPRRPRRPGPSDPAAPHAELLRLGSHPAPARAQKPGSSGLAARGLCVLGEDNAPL

Tested on in one test: not listed separately
The experiment in a line: Nuclear factor erythroid 2-related factor 2/antioxidant responsive element (Nrf2/ARE) small molecule agonists: luciferase reporter gene qHTS assay in human keratinocytes (AID 1919969). Note: nearly all actives have a fitted effect of over 35% in size. Note: potency is the fitted concentration of half-maximal effect. The settings on record: KeratinoSens HaCaT ARE-luciferase, luminescence, 24 h; series mostly up to 92.4 µM. Background: Reporter assays use an easily measured gene product as a stand-in for the process of interest.
As to `Cc1ccc(N)cc1O`, the Potency was 24.3 µM (active).
Take `CCCCCCOC(=O)c1ccc(O)cc1`: the Potency is 19.4 µM (active) and inactive.
Turning to `CC(=O)[C@]1(O)Cc2c(O)c3c(c(O)c2[C@@H](O[C@H]2C[C@H](N)[C@H](O)[C@H](C)O2)C1)C(=O)c1ccccc1C3=O`, the Potency was 2.66 µM (active).
Turning to `CCN(CC)CCCC(C)Nc1ccnc2cc(Cl)ccc12` (stereo not given), the activity, positive = activation was -10.3% [at 8.39 µM] (inactive) and 0.993% [at 19 µM] (inactive).
For `CCCCCCC(C)OC(=O)COc1nc(F)c(Cl)c(N)c1Cl` (stereo not given), the Potency result is “inactive”.
For `CCCCCCOc1ccccc1C(N)=O`, the Potency result is “inactive”.
For `CCC(CN)=C(c1ccccc1)c1ccccc1`, the Potency result was “inactive”.
Regarding `CCOC(=O)c1ccccc1OC`, the Potency result was “inactive”.
Same read-out and setting: next, `CC(=O)NCCCS(=O)(=O)O`: “inactive”; `OCCN1CCN(CCCN2c3ccccc3Sc3ccc(Cl)cc32)CC1`: “inactive”.
Consider `O=C(O)[C@@H]1CSCN1`, for which the Potency result was “inactive”.
Still for that read-out and setting: under `CCOC(=O)COc1ccc2c(C)c(CCN(CC)CC)c(=O)oc2c1Cl` stands “inactive”; under `O=[N+]([O-])c1ccc(O/N=C/c2cc(Br)c(O)c(Br)c2)c([N+](=O)[O-])c1`, 60.8 µM (active); under `NC(N)=NN=C(/C=C/c1ccc([N+](=O)[O-])o1)/C=C/c1ccc([N+](=O)[O-])o1`, 6.68 µM (active).
Regarding `CC(C)c1ccc2ncccc2c1`, the Potency entry is “inactive”.
Same read-out and setting: under `CCOC(=O)COc1ccc2c(c1)CC(NCC(O)c1cccc(Cl)c1)CC2` (stereo not given) stands “inactive”.
Regarding `CCc1ccc(O)c(C(C)(C)C)c1`, the Potency entry was “inactive”.
As for `C=C1C(=C/C=C2\CCC[C@]3(C)[C@@H]([C@H](C)/C=C/[C@@H](O)C4CC4)CC[C@@H]23)C[C@@H](O)C[C@@H]1O`, the Potency result was “inactive”.
With `CC(=O)O[C@@]12CO[C@@H]1C[C@H](O)[C@@]1(C)C(=O)[C@H](O)C3=C(C)[C@@H](OC(=O)[C@H](O)[C@@H](NC(=O)OC(C)(C)C)c4ccccc4)C[C@@](O)([C@@H](OC(=O)c4ccccc4)[C@H]21)C3(C)C`, the Potency entry is “inactive”.
Take `CC[C@@]1(O)C(=O)OCc2c1cc1n(c2=O)Cc2cc3c(CN(C)C)c(O)ccc3nc2-1`: the Potency entry is “inactive”.
Same read-out and setting: next, `O=C(O)Cn1cnnn1`: “inactive”; `NC(N)=N/N=C/c1c(Cl)cccc1Cl`: “inactive”; `O=C(CC(=O)C(F)(F)F)c1ccccc1`: 49.2 µM (active).
Regarding `CN1C[C@H]2c3ccccc3Oc3ccc(Cl)cc3[C@@H]2C1`, the Potency result was “inactive”.
Take `CN1CCCN(C(c2ccccc2)c2ccc(Cl)cc2)CC1` (stereo not given): the Potency entry is “inactive”.
Same read-out and setting: under `CO[C@@]12[C@H](COC(N)=O)C3=C(C(=O)C(C)=C(N)C3=O)N1C[C@@H]1N[C@@H]12` stands 11.9 µM (active); under `CCOC(=O)[C@H](CCc1ccccc1)N[C@H]1CCc2ccccc2N(CC(=O)O)C1=O`, “inactive”; under `Oc1ccc(-c2ccccc2)c(Cl)c1`, 54.5 µM (active).
Still for that read-out and setting: next, `CCN(CC)CCOC(=O)C1(C2CCCCC2)CCCCC1`: “inactive”; `CCOc1cccc(-n2cc(C(=O)N3CCN(c4cc(C(=O)O)c5ccccc5c4)CC3)nc2-c2ccc(C)cc2)c1`: “inactive”.
The same measure, in the same setting: under `OC(CCN1CCCCC1)(c1ccccc1)C1CC2C=CC1C2` (stereo not given) stands “inactive”; under `O=C(/C=C/c1ccccc1)NCCO`, “inactive”.

The target in a further test is Gonadotropin-releasing hormone receptor (Homo sapiens) (UniProt P30968). Briefly: Human gonadotropin-releasing hormone receptor (GnRHR) small molecule agonists, calcium flux assay in GnRHR-HEK293 cells (AID 1920063). Note: nearly all actives have a fitted effect of over 35% in size. The conditions noted are these: calcium flux fluorescence, agonist mode; series mostly up to 57.6 µM. A digest of the protocol: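 GnRHR-HEK293, 1500 cells/well, 18 h 37 C/5% CO2; Ca dye 1 h 37 C; cpd pinned (DMSO), agonist mode; kinetic FL 480/540, 3 min, 1 s reads; 15 conc, n=3.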
Sequence of Gonadotropin-releasing hormone receptor (Homo sapiens) (P30968 whole entry, looked up): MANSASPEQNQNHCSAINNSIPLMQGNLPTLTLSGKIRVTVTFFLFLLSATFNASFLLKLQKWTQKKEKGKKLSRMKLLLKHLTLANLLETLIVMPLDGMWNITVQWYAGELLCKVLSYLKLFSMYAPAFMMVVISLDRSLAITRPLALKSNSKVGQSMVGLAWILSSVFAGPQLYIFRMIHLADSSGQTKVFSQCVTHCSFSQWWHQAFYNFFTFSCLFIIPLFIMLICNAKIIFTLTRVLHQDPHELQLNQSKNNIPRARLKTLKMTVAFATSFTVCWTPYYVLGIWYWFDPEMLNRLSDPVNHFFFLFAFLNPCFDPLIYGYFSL
`CC1(O)CSC(C)(O)CS1` (stereo not given): the Potency result is “inactive”.
The same measure, in the same setting: next, `Nc1cccnc1N`: “inactive”.
The same measure, in the same setting: next, `O=[N+]([O-])c1ccc(O)cc1`: “inactive”.
The same measure, in the same setting: next, `Cc1ccc(N/N=c2\c(=O)cc/c(=N\Nc3ccc(S(=O)(=O)O)cc3)c2=O)c(C)c1`: “inactive”; `CC(C)(C)c1ccc(C(=O)O)cc1`: “inactive”.
`C[C@@H](c1ncncc1F)C(O)(Cn1cncn1)c1ccc(F)cc1F` (stereo not given in full): the Potency result was “inactive”.
Take `NCCc1cnc[nH]1`: the Potency result is “inactive”.
Still for that read-out and setting: next, `CC(C)C=O`: “inactive”.

The next test addresses KiSS-1 receptor (Homo sapiens) (UniProt Q969F8). Briefly: Human kisspeptin (KISS1R) small molecule agonists, calcium flux assay in KISS1R-HEK293 cells (AID 1920064; active = well fitted activation curve with a large enough effect in the repeat runs; note: potency is the fitted concentration of half-maximal effect). The conditions noted are these: KISS1R-HEK293, calcium flux fluorescence, agonist; series mostly up to 76.8 µM. An outline of the steps: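 Stable human KISS1R HEK293 line; 18 h plating, 37 C/5% CO2; calcium dye 1 h 37 C; compound pin transfer; kinetic fluorescence Ex/Em 480/540, 3 min.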
In general terms: Calcium flux is commonly read through the fluorescence of an indicator in the cells.
Take `Cc1ccc(N)cc1O`: the Potency result is “inactive”.
On the same count and under the same terms, next, `CC(=O)[C@]1(O)Cc2c(O)c3c(c(O)c2[C@@H](O[C@H]2C[C@H](N)[C@H](O)[C@H](C)O2)C1)C(=O)c1ccccc1C3=O`: “inactive”.
Take `CCN(CC)CCCC(C)Nc1ccnc2cc(Cl)ccc12` (stereo not given): the activation was -0.539% [at 6.97 µM] (inactive) and -0.536% [at 15.8 µM] (inactive).
With `CCCCCCC(C)OC(=O)COc1nc(F)c(Cl)c(N)c1Cl` (stereo not given), the Potency result was “inactive”.
As for `CCCCCCOc1ccccc1C(N)=O`, the Potency result is “inactive”.
Still for that read-out and setting: next, `CCC(CN)=C(c1ccccc1)c1ccccc1`: “inactive”; `CC1(O)CSC(C)(O)CS1` (stereo not given): “inactive”; `CC(=O)NCCCS(=O)(=O)O`: 11.9 µM (active).
Consider `OCCN1CCN(CCCN2c3ccccc3Sc3ccc(Cl)cc32)CC1`, for which the Potency result is “inactive”.
Consider `Nc1cccnc1N`, for which the Potency result is “inactive”.
Consider `O=C(O)[C@@H]1CSCN1`, for which the Potency entry was “inactive”.
Same read-out and setting: next, `O=[N+]([O-])c1ccc(O)cc1`: “inactive”.
On to `Cc1ccc(N/N=c2\c(=O)cc/c(=N\Nc3ccc(S(=O)(=O)O)cc3)c2=O)c(C)c1`, for which the Potency entry was “inactive”.
The same measure, in the same setting: next, `CC(C)(C)c1ccc(C(=O)O)cc1`: “inactive”.
Same read-out and setting: next, `CCOC(=O)COc1ccc2c(C)c(CCN(CC)CC)c(=O)oc2c1Cl`: “inactive”.
Take `O=[N+]([O-])c1ccc(O/N=C/c2cc(Br)c(O)c(Br)c2)c([N+](=O)[O-])c1`: the Potency result was “inactive”.
Consider `NC(N)=NN=C(/C=C/c1ccc([N+](=O)[O-])o1)/C=C/c1ccc([N+](=O)[O-])o1`, for which the Potency entry is “inactive”.
In the case of `CC(C)c1ccc2ncccc2c1`, the Potency result is “inactive”.
The same measure, in the same setting: under `CCOC(=O)COc1ccc2c(c1)CC(NCC(O)c1cccc(Cl)c1)CC2` (stereo not given) stands “inactive”; under `CCc1ccc(O)c(C(C)(C)C)c1`, “inactive”; under `C=C1C(=C/C=C2\CCC[C@]3(C)[C@@H]([C@H](C)/C=C/[C@@H](O)C4CC4)CC[C@@H]23)C[C@@H](O)C[C@@H]1O`, “inactive”.
Same read-out and setting: under `CC(=O)O[C@@]12CO[C@@H]1C[C@H](O)[C@@]1(C)C(=O)[C@H](O)C3=C(C)[C@@H](OC(=O)[C@H](O)[C@@H](NC(=O)OC(C)(C)C)c4ccccc4)C[C@@](O)([C@@H](OC(=O)c4ccccc4)[C@H]21)C3(C)C` stands “inactive”; under `CC[C@@]1(O)C(=O)OCc2c1cc1n(c2=O)Cc2cc3c(CN(C)C)c(O)ccc3nc2-1`, “inactive”.
As to `C[C@@H](c1ncncc1F)C(O)(Cn1cncn1)c1ccc(F)cc1F` (stereo not given in full), the Potency result is “inactive”.
On to `O=C(O)Cn1cnnn1`, for which the Potency result was “inactive”.
Turning to `NC(N)=N/N=C/c1c(Cl)cccc1Cl`, the Potency entry was “inactive”.
With `O=C(CC(=O)C(F)(F)F)c1ccccc1`, the Potency result is “inactive”.
For the molecule `CN1C[C@H]2c3ccccc3Oc3ccc(Cl)cc3[C@@H]2C1`, the Potency result was “inactive”.
The same measure, in the same setting: next, `NCCc1cnc[nH]1`: “inactive”; `CCOC(=O)[C@H](CCc1ccccc1)N[C@H]1CCc2ccccc2N(CC(=O)O)C1=O`: “inactive”; `Oc1ccc(-c2ccccc2)c(Cl)c1`: “inactive”.
On the same count and under the same terms, under `CCN(CC)CCOC(=O)C1(C2CCCCC2)CCCCC1` stands “inactive”; under `CCOc1cccc(-n2cc(C(=O)N3CCN(c4cc(C(=O)O)c5ccccc5c4)CC3)nc2-c2ccc(C)cc2)c1`, “inactive”; under `O=C(/C=C/c1ccccc1)NCCO`, “inactive”.
Still for that read-out and setting: under `CC(C)C=O` stands “inactive”.
